Experimental data as given in PubChem BioAssay (EPA / NIEHS).
Calls of active or inactive are those of the source. The calls were made as follows: active = hit-call score of the fitted dose curve at least 0.9, where 1 is the maximum; inactive = score below 0.9.

Tests used:
[1] = read-out: Tissue plasminogen activator (tPA), PLAT (gene 5327); assay: BSK_BE3C_tPA: BioMAP Diversity Plus: BE3C Assay for Tissue plasminogen activator (tPA) Biomarker Activity (AID 2283041); details: primary human bronchial epithelial cells; actives raise or lower the signal;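 also: tPA level quantified by ELISA one day after compound addition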
Method in brief: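 Primary human bronchial epithelial cells in the BE3C system, exposed to compound for 24 h. tPA was quantified by ELISA; DMSO served as baseline, with gain or loss of signal fitted. Cytotoxicity checked in parallel cultures by SRB total-protein staining.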

[2] = read-out: Interleukin-8 (IL8), CXCL8 (gene 3576); assay: BSK_CASM3C_IL8: BioMAP Diversity Plus: CASM3C Assay for Interleukin-8 (IL8) Biomarker Activity (AID 2283042); details: primary human coronary artery smooth muscle cells; actives raise or lower the signal;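 also: IL-8 protein level quantified by ELISA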
[3] = read-out: Human Leukocyte Antigen - DR isotype (HLADR), HLA-DRA (gene 3122); assay: BSK_CASM3C_HLADR: BioMAP Diversity Plus: CASM3C Assay for Human Leukocyte Antigen - DR isotype (HLADR) Biomarker Activity (AID 2283043); details: primary human coronary artery smooth muscle cells; actives raise or lower the signal;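 also: cell-surface HLA-DR protein level quantified by ELISA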
[4] = read-out: Macrophage colony-stimulating factor (MCSF), CSF1 (gene 1435); assay: BSK_CASM3C_MCSF: BioMAP Diversity Plus: CASM3C Assay for Macrophage colony-stimulating factor (MCSF) Biomarker Activity (AID 2283044); details: primary human coronary artery smooth muscle cells; actives raise or lower the signal;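 also: M-CSF protein amount quantified by ELISA after 24 h exposure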
[5] = read-out: Low-density lipoprotein receptor (LDLR), LDLR (gene 3949); assay: BSK_CASM3C_LDLR: BioMAP Diversity Plus: CASM3C Assay for Low-density lipoprotein receptor (LDLR) Biomarker Activity (AID 2283045); details: primary human coronary artery smooth muscle cells; actives raise or lower the signal;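 also: LDLR protein level on the cell surface quantified by ELISA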
[6] = read-out: Monocyte Chemoattractant Protein-1 (MCP1), CCL2 (gene 6347); assay: BSK_CASM3C_MCP1: BioMAP Diversity Plus: CASM3C Assay for Monocyte Chemoattractant Protein-1 (MCP1) Biomarker Activity (AID 2283046); details: primary human coronary artery smooth muscle cells; actives raise or lower the signal;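 also: MCP-1 level quantified by ELISA 24 h after dosing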
[7] = BSK_CASM3C_Proliferation: Cell Proliferation Assessment in the BioMAP Diversity Plus: CASM3C Assay (AID 2283047); details: primary human coronary artery smooth muscle cells;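 also: sulforhodamine B total protein stain as relative cell number at 560 nm; sub-confluent cells exposed 48 h before staining; fitted both ways against DMSO so gain or loss of cell number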
[8] = read-out: Monokine induced gamma interferon (MIG), CXCL9 (gene 4283); assay: BSK_CASM3C_MIG: BioMAP Diversity Plus: CASM3C Assay for Monokine induced gamma interferon (MIG) Biomarker Activity (AID 2283048); details: primary human coronary artery smooth muscle cells; actives raise or lower the signal;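 also: MIG protein level measured by ELISA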
[9] = read-out: serum amyloid A (SAA), SAA1 (gene 6288); assay: BSK_CASM3C_SAA: BioMAP Diversity Plus: CASM3C Assay for serum amyloid A (SAA) Biomarker Activity (AID 2283049); details: primary human coronary artery smooth muscle cells; actives raise or lower the signal;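 also: SAA protein level quantified by ELISA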
[10] = BSK_CASM3C_SRB: Viability Assessment in the BioMAP Diversity Plus: CASM3C Assay (AID 2283050); details: primary human coronary artery smooth muscle cells

Question: For `COC(=O)NC(=S)Nc1ccccc1NC(=S)NC(=O)OC`, which outcome [1] is on record?
Answer: inactive

Question: And the outcome [2]?
Answer: inactive

Question: And the outcome [3]?
Answer: inactive

Question: And the outcome [4]?
Answer: inactive

Question: And the outcome [5]?
Answer: inactive

Question: And the outcome [6]?
Answer: inactive

Question: And the outcome [7]?
Answer: inactive

Question: What about the outcome [8] of the same molecule?
Answer: inactive

Question: And the outcome [9]?
Answer: inactive

Question: And the outcome [10]?
Answer: inactive

Question: What does the source list for `O=P(O)(O)CCCl`?
Answer: outcome [1]: inactive; outcome [2]: inactive; outcome [3]: inactive; outcome [4]: inactive; outcome [5]: inactive; outcome [6]: inactive; outcome [7]: inactive; outcome [8]: inactive; outcome [9]: inactive; outcome [10]: inactive

Question: With `O=C(O)c1c(Cl)ccc2cc(Cl)cnc12` as the molecule, how does the outcome [1] read?
Answer: inactive

Question: What about the outcome [2] of the same molecule?
Answer: inactive

Question: What about the outcome [3] of the same molecule?
Answer: inactive

Question: And the outcome [4]?
Answer: inactive

Question: What about the outcome [5] of the same molecule?
Answer: inactive

Question: And the outcome [6]?
Answer: inactive

Question: And the outcome [7]?
Answer: inactive

Question: And the outcome [8]?
Answer: inactive

Question: What about the outcome [9] of the same molecule?
Answer: inactive

Question: And the outcome [10]?
Answer: inactive

Question: Which outcome [1] does the source give for `CC(C)Nc1nc(Cl)nc(NC(C)C)n1` here?
Answer: inactive

Question: What about the outcome [2] of the same molecule?
Answer: inactive

Question: And the outcome [3]?
Answer: inactive

Question: What about the outcome [4] of the same molecule?
Answer: inactive

Question: And the outcome [5]?
Answer: inactive

Question: What about the outcome [6] of the same molecule?
Answer: inactive

Question: And the outcome [7]?
Answer: inactive

Question: What about the outcome [8] of the same molecule?
Answer: inactive

Question: And the outcome [9]?
Answer: inactive

Question: What about the outcome [10] of the same molecule?
Answer: inactive

Question: What does the source list for `Nc1c(Cl)c(F)nc(OCC(=O)O)c1Cl`?
Answer: outcome [1]: inactive; outcome [2]: inactive; outcome [3]: inactive; outcome [4]: inactive; outcome [5]: inactive; outcome [6]: inactive; outcome [7]: inactive; outcome [8]: inactive; outcome [9]: inactive; outcome [10]: inactive

Question: With `O=C(Nc1ccccc1-c1ccc(Cl)cc1)c1cccnc1Cl` as the molecule, how does the outcome [1] read?
Answer: inactive

Question: And the outcome [2]?
Answer: inactive

Question: And the outcome [3]?
Answer: inactive

Question: What about the outcome [4] of the same molecule?
Answer: inactive

Question: What about the outcome [5] of the same molecule?
Answer: inactive

Question: What about the outcome [6] of the same molecule?
Answer: inactive

Question: And the outcome [7]?
Answer: inactive

Question: And the outcome [8]?
Answer: inactive

Question: What about the outcome [9] of the same molecule?
Answer: inactive

Question: What about the outcome [10] of the same molecule?
Answer: inactive

Question: What does the source list for `CC(C)C1(C)N=C(c2ncccc2C(=O)O)NC1=O` (stereo not given)?
Answer: outcome [1]: inactive; outcome [2]: inactive; outcome [3]: inactive; outcome [4]: inactive; outcome [5]: inactive; outcome [6]: inactive; outcome [7]: inactive; outcome [8]: inactive; outcome [9]: inactive; outcome [10]: inactive

Question: What does the source list for `COP(=S)(OC)SCn1nnc2ccccc2c1=O`?
Answer: outcome [1]: inactive; outcome [2]: inactive; outcome [3]: inactive; outcome [4]: inactive; outcome [5]: inactive; outcome [6]: inactive; outcome [7]: inactive; outcome [8]: inactive; outcome [9]: inactive; outcome [10]: inactive

Question: What does the source list for `CC1(C)CCC(=Cc2ccc(Cl)cc2)C1(O)Cn1cncn1` (stereo not given)?
Answer: outcome [1]: inactive; outcome [2]: inactive; outcome [3]: inactive; outcome [4]: inactive; outcome [5]: inactive; outcome [6]: inactive; outcome [7]: inactive; outcome [8]: inactive; outcome [9]: inactive; outcome [10]: inactive

Question: Which outcome [1] does the source give for `COP(=S)(OC)Oc1ccc([N+](=O)[O-])c(C)c1` here?
Answer: inactive

Question: What about the outcome [2] of the same molecule?
Answer: inactive

Question: And the outcome [3]?
Answer: inactive

Question: And the outcome [4]?
Answer: inactive

Question: And the outcome [5]?
Answer: inactive

Question: And the outcome [6]?
Answer: inactive

Question: What about the outcome [7] of the same molecule?
Answer: inactive

Question: What about the outcome [8] of the same molecule?
Answer: inactive

Question: What about the outcome [9] of the same molecule?
Answer: inactive

Question: What about the outcome [10] of the same molecule?
Answer: inactive

Question: For `CCCC(=NOCC)C1=C(O)CC(CC(C)SCC)CC1=O` (stereo not given), which outcome [1] is on record?
Answer: inactive

Question: What about the outcome [2] of the same molecule?
Answer: inactive

Question: What about the outcome [3] of the same molecule?
Answer: inactive

Question: What about the outcome [4] of the same molecule?
Answer: inactive

Question: What about the outcome [5] of the same molecule?
Answer: inactive

Question: What about the outcome [6] of the same molecule?
Answer: inactive

Question: What about the outcome [7] of the same molecule?
Answer: inactive

Question: What about the outcome [8] of the same molecule?
Answer: inactive

Question: And the outcome [9]?
Answer: inactive

Question: What about the outcome [10] of the same molecule?
Answer: inactive

Question: Which outcome [1] does the source give for `C=C(C)CN(CC)c1c([N+](=O)[O-])cc(C(F)(F)F)cc1[N+](=O)[O-]` here?
Answer: inactive

Question: And the outcome [2]?
Answer: inactive

Question: What about the outcome [3] of the same molecule?
Answer: inactive

Question: And the outcome [4]?
Answer: inactive

Question: What about the outcome [5] of the same molecule?
Answer: inactive

Question: And the outcome [6]?
Answer: inactive

Question: And the outcome [7]?
Answer: inactive

Question: And the outcome [8]?
Answer: inactive

Question: And the outcome [9]?
Answer: inactive

Question: And the outcome [10]?
Answer: inactive

Question: For `CC(C)(C)C(=O)C(Oc1ccc(Cl)cc1)n1cncn1` (stereo not given), which outcome [1] is on record?
Answer: inactive

Question: What about the outcome [2] of the same molecule?
Answer: inactive

Question: What about the outcome [3] of the same molecule?
Answer: inactive

Question: And the outcome [4]?
Answer: inactive

Question: And the outcome [5]?
Answer: inactive

Question: And the outcome [6]?
Answer: inactive

Question: What about the outcome [7] of the same molecule?
Answer: inactive

Question: And the outcome [8]?
Answer: inactive

Question: What about the outcome [9] of the same molecule?
Answer: inactive

Question: What about the outcome [10] of the same molecule?
Answer: inactive

Question: Which outcome [1] does the source give for `CCOc1nc(F)cc2nc(S(=O)(=O)Nc3c(Cl)cccc3Cl)nn12` here?
Answer: inactive

Question: And the outcome [2]?
Answer: inactive

Question: And the outcome [3]?
Answer: inactive

Question: And the outcome [4]?
Answer: inactive

Question: What about the outcome [5] of the same molecule?
Answer: inactive

Question: What about the outcome [6] of the same molecule?
Answer: inactive

Question: And the outcome [7]?
Answer: inactive

Question: What about the outcome [8] of the same molecule?
Answer: inactive

Question: What about the outcome [9] of the same molecule?
Answer: inactive

Question: What about the outcome [10] of the same molecule?
Answer: inactive

Question: With `CC(C)=CC1C(C(=O)OCc2coc(Cc3ccccc3)c2)C1(C)C` (stereo not given) as the molecule, how does the outcome [1] read?
Answer: inactive

Question: What about the outcome [2] of the same molecule?
Answer: inactive

Question: What about the outcome [3] of the same molecule?
Answer: inactive

Question: And the outcome [4]?
Answer: inactive

Question: What about the outcome [5] of the same molecule?
Answer: inactive

Question: What about the outcome [6] of the same molecule?
Answer: inactive

Question: What about the AC50 [7] of the same molecule?
Answer: 24.6 µM (active)

Question: And the outcome [8]?
Answer: inactive

Question: What about the outcome [9] of the same molecule?
Answer: inactive

Question: What about the outcome [10] of the same molecule?
Answer: inactive
